{"source": "PubChem BioAssay (NCI)", "note": "Compounds without any hit were thinned out: in the full panel of roughly 83,000, 20% have a hit.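 Single-dose data. Exposure time 48 hours. Values below 10 considered active.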 The source made the active and inactive calls."}
{"system": "SNB-75 CNS", "experiment": "NCI-60 one-dose screen, 48 h (100 = growth as untreated, 0 = no growth, -100 = all killed)", "details": "10 µM unless noted"}
{"smiles": "COc1ccc(NS(=O)(=O)N2CCCCC2)cc1", "growth": "115% (inactive)"}
{"smiles": "COc1ccc(-c2cc(-c3cccnc3)nc3sc(C(=O)Nc4ccccc4)c(N)c23)cc1OC", "growth": "82.8% (inactive)"}
{"smiles": "C/C(=C\\CCc1ccoc1)CC/C=C(\\C)CCCNc1ccc(F)cc1", "growth": "94.3% (inactive)"}
{"smiles": "Cc1cc2c(cc1C)[n+](Cc1ccc3ccccc3c1)cn2Cc1ccc2ccccc2c1", "growth": "-73.6% (active)"}
{"smiles": "CCN(CC)CCCCCCCNc1c2ccc(Cl)cc2nc2ccc(OC)cc12", "growth": "-94.1% (active)"}
{"smiles": "Cc1cc(C(=O)Nc2ccc3cc(CN4CCOCC4)ccc3n2)c(C)n1-c1ccccc1", "growth": "15.5% (inactive)"}
{"smiles": "COc1cc(Cl)cc(-c2nn(-c3cccc(NC(=O)c4cc(C(F)(F)F)cc(C(F)(F)F)c4)c3)cc2-c2ccncc2)c1", "growth": "60.8% (inactive)"}
{"smiles": "O=C(NCCNC(=O)Oc1cccc2ccccc12)Oc1cccc2ccccc12", "growth": "89.5% (inactive)"}
{"smiles": "COC(=O)[C@H](Cc1cn(C)cn1)NC(=O)[C@H](C)NC(=O)Nc1cc(C(F)(F)F)cc(C(F)(F)F)c1", "growth": "-78.3% [100 µM] (active)"}
{"smiles": "O=C1CNc2cc(Cl)ccc2N1", "growth": "89.8% (inactive)"}
